# In ChEMBL document CHEMBL1201862, “PubChem BioAssay data set” (2004):
# Among all 53,000 […] or so, about 5,500 (10%) were called active. No stated cut-off is given here; in the data, active = GI50 up to about 1.1 µM and inactive = higher. Shown is part of a subset that was picked to be rich in actives. Results with a measured potency or affinity are listed apart.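 Compound exposure: 48 hours, 5 concentrations, 96-well plates. The concentration for 50% growth inhibition is given as GI50.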
# System: HL-60
# Assay: NCI tumour cell line growth inhibition, 48 h
row,Substance,GI50 [nM]
1,"ACRIFLAVINE HYDROCHLORIDE, CHEMBL5219995",333
2,"[Bis(aminomethyl)tetramethylenesilane]tetrachloropaltinum(IV), CHEMBL2146189",115
3,"[Bis(aminomethyl)ethylmethylsilane]tetrachloroplatinum(IV), CHEMBL2146192",156
4,"cis-Bis[[(trimethylsilyl)methyl]amino]tetrachloroplatinum(IV), CHEMBL2146191",1760
5,"[Bis(aminomethyl)dimethylsilane]tetrachloroplatinum(IV), CHEMBL2146190",248
6,"CISPLATIN, CHEMBL11359",542
7,"[Bis(aminomethyl)tetramethylenesilane]dichloropaltinum(II), CHEMBL2146205",1570
8,"[Bis(aminomethyl)dimethylsilane]dichloroplatinum (II), CHEMBL2146201",1300
9,"[Bis(aminomethyl)pentamethylenesilane]tetrachloropaltinum(IV), CHEMBL2146204",56.6
10,"[Bis(aminomethyl)diethylsilane]tetrachloroplatinum(IV), CHEMBL2146203",91.2
11,"mu-(1,7-nanodiamine-N,N')bis-(cis-aminedichloroplatimum (II)), CHEMBL2146215",1640
12,"[Bis(aminomethyl)pentamethylenesilane]dichloropaltinum(II), CHEMBL2146202",51.3
